This is part of a sample that, as a whole, favours compounds with a hit. Of some 83,000 tested, about 20% had one in any assay.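 Results are percent growth after 48 hours of single-concentration exposure. 100 means growth as in untreated cells, lower positive values show inhibition; negative values down to -100 show cell death.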 A number with no mark means an inactive call. The source made the active and inactive calls. The calls were made as follows: active = growth percent below 10; inactive = the rest.
Tests used:
Assay in all cases: NCI-60 one-dose screen, 48 h (100 = growth as untreated, 0 = no growth, -100 = all killed)
Conditions in all cases: 10 µM unless noted
[1] = system: NCI-H23 lung
[2] = system: NCI-H226 lung
[3] = system: NCI-H322M lung
[4] = system: HOP-62 NSCLC
[5] = system: NCI-H460 lung
[6] = system: HOP-92 NSCLC
[7] = system: NCI-H522 lung
[8] = system: A549/ATCC NSCLC
[9] = system: 786-0 renal
[10] = system: COLO 205 colon
[11] = system: DU-145 prostate
[12] = system: K-562 leukemia
[13] = system: MALME-3M melanoma
[14] = system: MDA-MB-231 breast
[15] = system: RXF 393 renal
[16] = system: SF-268 CNS
[17] = system: SF-295 CNS
[18] = system: SF-539 CNS
[19] = system: UACC-257 melanoma
[20] = system: M14 melanoma

Row | Compound | growth [1] | growth [2] | growth [3] | growth [4] | growth [5] | growth [6] | growth [7] | growth [8] | growth [9] | growth [10] | growth [11] | growth [12] | growth [13] | growth [14] | growth [15] | growth [16] | growth [17] | growth [18] | growth [19] | growth [20]
1 | CN(C)c1ccc(C(=NO)c2ccc(N(C)C)cc2)cc1 | 47.3% | 78.5% | 81.3% | 46.2% | 7.18% (active) | 37.8% | -25.8% (active) | 31.4% | 57.3% | 42.8% | 56% | 17% | 29.8% | 63.5% | 33.5% | 50.6% | 3.86% (active) | 33.7% | 41.4% | 17.4%
2 | CCn1cc(C2=C(c3cn(C)c4ncccc34)C(=O)NC2=O)c2cccnc21 | 66.3% | 57.5% | 79.6% | 73.1% | 44.5% | 81.4% | 83.9% | 65% | 50.5% | 49% | 80.1% | 100% | 73.8% | 61.2% | 76.9% | 75.6% | 61.4% | 72% | 102% | 81.8%
3 | CCCNc1nc2ccccc2c2c(=O)c3cccc(Cl)c3sc12 | 74.1% | 84.9% | 89.6% | 88.3% | 78.7% | 89.5% | 82.3% | 94% | 110% | 94.7% | 98.2% | 86% | 81.9% | 105% | 98.5% | 101% | 98.8% | 110% | 107% | 101%
4 | Cc1cc(C(=O)Nc2cc(Nc3ncccc3-c3ncnc4nc[nH]c34)ccc2F)cc(C(F)(F)F)c1 | 25.2% | 39.9% | 106% | 38.5% | 48.8% | -5.43% (active) | 63.1% | 55.7% | 63.5% | 13.4% | 74.8% | 4.38% (active) | 108% | 22.9% | 100% | 67.3% | 78.4% | 21.4% | 10.7% | 5.2% (active)
5 | COc1ccc(-c2ccc(-c3ccc(C(=N)N)cn3)s2)cc1 | 98.8% | 84.5% | 91.9% | 90% | -22.6% (active) | 80% | 82.4% | 63.6% | 99.7% | 62.4% | 64.2% | 0.33% (active) | 102% | 87.7% | 97.8% | 99% | 104% | 94.3% | 102% | 101%
6 | COc1cccc(Nc2ccnc3[nH]c4ccc([N+](=O)[O-])cc4c23)c1 | 64.5% | 48.7% | 84.3% | 34.6% | 30.7% | 31.5% | 30.4% | 37% | 25.7% | 51.7% | 76.9% | 19% | 53% | 60.1% | 33.5% | 60.7% | 45.5% | 48.9% | 57.4% | 34%
7 | O=C(CCCCCCN1CC(=O)N2[C@@H](C3CCCCC3)c3[nH]c4ccccc4c3C[C@H]2C1=O)NO | 72.2% | 97.1% | 79% | 65.9% | 61.1% | 59.1% | 39.9% | 86.5% | 88% | 62.9% | 80% | 31.1% | 37.5% | 82.9% | 65.2% | 106% | 89.2% | 69.3% | 54.1% | 63.8%
8 | CC[C@H](C)[C@H](NC(=O)[C@H](CCCNC(=N)N)NC(=O)[C@H](Cc1c[nH]c2ccccc12)NC(=O)[C@@H](NC(=O)[C@H](CCCCN)NC(=O)[C@H](CCCCN)NC(=O)[C@@H](NC(=O)[C@@H](NC(=O)[C@@H](NC(=O)[C@H](CCCCN)NC(=O)[C@H](Cc1ccccc1)NC(=O)[C@H](CCCCN)NC(=O)[C@H](CCCCN)NC(=O)[C@H](Cc1ccccc1)NC(=O)[C@@H](NC(=O)[C@@H](N)CCCCN)[C@@H](C)CC)[C@@H](C)O)[C@@H](C)CC)[C@@H](C)CC)C(C)C)C(=O)N[C@@H](Cc1ccccc1)C(=O)NCC(=O)N[C@@H](CCCNC(=N)N)C(=O)N[C@@H](Cc1ccccc1)C(N)=O | -37.9% (active) | 1.83% (active) | -50.5% (active) | -41.7% (active) | -5.53% (active) | -20.3% (active) | 14.1% | -40.6% (active) | -31.3% (active) | -55.3% (active) | -64.4% (active) | 4.14% (active) | -64.4% (active) | -70.6% (active) | -2.96% (active) | -23.2% (active) | -34.1% (active) | -69.8% (active) | 47.3% | -18.4% (active)
